Compound activity deposited in PubChem BioAssay by National Center for Advancing Translational Sciences (NCATS).
KDM5B inhibitor: KDM5B demethylase inhibition; Potency, µM (titrated, usually from 57.7 µM), usual class: inhibitors; KDM5B demethylase, FDH-coupled NADH fluorescence (FDH is formaldehyde dehydrogenase); 220,000 compounds, 2.6% hits; Q9UGL1; AID 1347165; active = well fitted inhibition curve with a large enough effect; note: nearly all actives have a fitted effect of over 70% in size
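Here, H3K4me3 peptide (12.5 µM in substrate mix) is demethylated by KDM5BΔAP, 200 nM final, after 10 min compound exposure. Formaldehyde product is coupled through FDH (0.25 U/mL in mix) to NADH fluorescence; 30-min ΔRFU feeds dose-response curves.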
Large screens that a line does not name were inactive. Only a selection was taken, and hits are over-represented in it overall.

COc1ccccc1C(C)NC(=O)c1nn(C)c(=O)c2ccccc12 (centres undefined)	none
CCn1ncc(CN2CCCC(c3nc(C(C)C)no3)CCNC(=O)CC2)c1C (centres undefined)	none
Cc1cnc(C(=O)N2CCC3(CC2)CC(N(Cc2ccccc2)C2CC2)CCO3)cn1 (centres undefined)	none
CN1CCC(Oc2ccc(C(=O)NCCc3ccccn3)cn2)CC1	none
Clc1ccc(CSc2nc3ncccc3[nH]2)cc1	none
Cc1cn2nc(C(=O)NCCCc3ccccc3)cc2c(=O)[nH]1	none
CCC(C)NC(=O)c1cc(-c2cccnc2)nc2ccccc12 (centres undefined)	none
Cc1noc(-c2cccc(OC3CN(C(=O)NCc4ccc(F)cc4)C3)c2)n1	none
Cc1nn2c(c1-c1ccccc1-c1ccccc1)N(Cc1cccc(O)c1)CCC2	KDM5B inhibitor 28µM
CC(C)c1noc(-c2ccn3c(CNC(=O)Cc4ccccc4Cl)nnc3c2)n1	KDM5B inhibitor 16µM
O=C(O)c1ccc(CC2CCN(C(=O)c3cccc(Cn4cccn4)c3)C2)cc1 (centres undefined)	none
Cn1cc(-c2cnc3[nH]cc(CC(=O)NCc4cccc(F)c4)c3c2)cn1	KDM5B inhibitor 31.6µM
Cc1ccc(CNC(=O)CCc2ncc(-c3c(F)cccc3F)o2)cc1F	none
O=C(NCCN1CCOCC1)c1nn(Cc2ccccc2)c(=O)c2ccccc12	none
COc1cccc(S(=O)(=O)N2CCCC(c3nc(C(C)C)no3)CCNC(=O)CC2)c1 (centres undefined)	none
Cc1nc(C)c(C(=O)NCc2cccs2)s1	none
O=C(c1ccccc1Cl)N1CCc2c(nc3cc(-c4ccccc4)[nH]n3c2=O)C1	KDM5B inhibitor 35.5µM
COc1ccc(NC(=O)N2CCCC(c3noc(COc4ccccc4)n3)C2)c(C)c1 (centres undefined)	none
COCCNC(=O)c1ccc(OC2CCN(C(=O)[C@@H](C)N)CC2)c(Cl)c1	none
CN(c1ccccc1)c1cc(=O)c2ccnc(N3CCOCC3)c2o1	none
NC(=O)C1CCN(c2cc(-c3noc([C@@H]4CCCN4Cc4ccc(Cl)cc4)n3)ccn2)CC1	KDM5B inhibitor 32µM
Cc1ccc(-c2ccc3nnc(CNC(=O)c4cccc5[nH]ccc45)n3n2)cc1C	KDM5B inhibitor 35µM
Cc1c(-c2ccc(F)cc2)[nH]c2ccc(CNC(=O)c3cnn(C)c3)cc12	KDM5B inhibitor 32µM
Cc1ccc(OCC(=O)NCc2ccc(Cn3cccn3)cc2)c(C)c1	none
O=C(O)Cn1ccc2cc(OCCc3cccc(-c4ccc(F)cc4)c3)cnc21	KDM5B inhibitor 40µM
Fc1ccccc1-c1nnc([C@H]2CCN(C3CCOCC3)C2)o1	none
Cc1nc(-c2ccccn2)n[nH]1	none
CN(c1ccccc1)c1cc(=O)c2ccnc(N3CCN(c4ccccn4)CC3)c2o1	none
O=C(Cc1ccccc1)NCC(=O)N1CCN(c2ccccc2F)CC1	none
O=C(OCCF)N1CCC(Oc2cnc3c(ccn3-c3cncnc3)c2)CC1	none
Cn1ccc2c(C(=O)NCc3cccnc3)nc(-c3cccnc3)cc21	none
CCCCn1c(SCc2ccccc2Cl)nc2c1c(=O)[nH]c(=O)n2C	none
COc1ccc(C(=O)NCC(=O)N2CCN(c3ccccn3)CC2)c(C)c1	KDM5B inhibitor 22.4µM
CCC(C)c1ccc(-c2csc(NC(=O)C3CCN(C(=O)c4ccoc4)CC3)n2)cc1 (centres undefined)	none
Cc1cccc(OCC(=O)NCCn2ccn3nc(-c4ccc(C)c(C)c4)cc3c2=O)c1	none
CC(=O)N1CCN(C(=O)C[C@@H]2C[C@@H](C(C)C)[C@H](CC#N)C=C2C)CC1	none
CN1c2cc(C(=O)N3CCOCC3)ccc2OCC1CC(=O)NC(C)(C)C (centres undefined)	none
Cc1cc(C)n(-c2nc3c(c(=O)n(CC(N)=O)c(=O)n3C)n2Cc2ccc(F)cc2)n1	none
O=C(NCCCn1ccnc1)c1cccc(Br)c1	none
CCOc1cc(=O)n2c(c1C(=O)Nc1cccc(OC)c1)CCCCC2	none
CCc1ccccc1S(=O)(=O)N1CCC(n2cnnc2C)CC1	none
CCCn1nc(C(=O)N(C)Cc2ccc(F)cc2)c2ccccc2c1=O	none
Cc1ccc(C2C(C#N)=C(N)OC3=C2C(=O)CC(C)(C)C3)cc1 (centres undefined)	none
O=Cc1ccc2c(c1)OCCOCCOCCO2	none
COc1ccc(C(=O)N2CCOCC3(CN(Cc4ccccc4)C3)C2)c(OC)n1	none
Cc1cc(C(=O)OCC(=O)NCc2ccc(F)cc2)c2ccccc2n1	none
CCn1ccnc1C1CCN(c2nc3ccccc3s2)CC1	none
COc1ccc(S(=O)(=O)N2CC(c3noc(-c4cccnc4)n3)C2)cc1Cl	none
COc1c(CNCC(O)COc2c(C)cccc2C)c(C)nn1C (centres undefined)	none
Cc1ccc(F)c(NC(=S)NC2CC2)c1	none
COc1ccc(NC(=O)O[C@@H]2CO[C@H]3[C@@H]2OC[C@@H]3NC(=O)Nc2cccc(C(F)(F)F)c2)cc1	none
Cc1cccc(C)c1-c1nc(C(=O)NCCc2ccc(Cl)cc2)n2ccccc12	KDM5B inhibitor 14.1µM
CCOc1ccc(N(CC(=O)Nc2ccc(C(N)=O)cc2)S(=O)(=O)c2ccccc2)cc1	none
O=C1NCCC[C@@H]1NC(=O)[C@@H]1CN(C(=O)c2cccc(F)c2)CCN1C(=O)c1cnccn1	none
COc1ccc(-n2cc(CN3CCN(C)C(C)C3)c(-c3cccc(F)c3)n2)cc1 (centres undefined)	KDM5B inhibitor 25µM
COc1ccc(CN2Cc3[nH]cnc3C[C@H]2c2nc(-c3ccc4ccccc4c3)no2)cc1	KDM5B inhibitor 15.8µM
COCc1cnc2c(c1SCC(=O)NCc1ccccc1Cl)c(=O)n(C)c(=O)n2C	none
O=C(CN1CCN(c2ccccn2)CC1)Nc1cccc(F)c1	none
O=C(Nc1ccc(-c2nnc3n2CCCC3)cc1)C1CCC1	none
CCc1ccc(NCc2ccc(OC)c(Cn3ccnc3)c2)cc1	none
O=C(OC1CCCCC1=O)c1ncc(Cl)c(Cl)c1Cl (centres undefined)	none
O=C(NCc1nc(-c2ccc(Cl)cc2)no1)c1cc2cc(Cl)ccc2o1	none
CC(C)N1C[C@H](O)C[C@H]1c1nnc2n1CCN(C(=O)CC1CCCCC1)C2	none
CN(C)C[C@@H]1CN(S(C)(=O)=O)C[C@H]1NC(=O)CCC1CCCC1	none
COc1ccc(C(C)NC(=O)c2cc3c(N4CCCC4)nc(C)cn3n2)cc1OC (centres undefined)	none
Cc1ccc2oc(C(=O)N(C)CCOc3ccc(F)cc3)cc(=O)c2c1	none
Cc1ccc(NC(=O)Cn2ccn3nc4c(c3c2=O)CCCC4)cc1Cl	none
CC(C)n1c(Br)nc2c1c(=O)[nH]c(=O)n2C	none
COc1ccc(-c2noc(-c3ccc(Br)o3)n2)cc1	none
COc1ccccc1N1CCN(c2ncc3c(n2)CCN(Cc2ccccc2C)C3)CC1	none
O=C(CSc1nc2cc(Cl)ccc2s1)Nc1ccc(F)cc1	none
O=C(NCCc1ccccc1)c1nc(-c2cccc3[nH]ccc23)no1	none
COc1ccc(CNC(=O)[C@@H]2CCC[C@@H](NC(=O)C3CCOCC3)CN(C)C(=O)C2)cc1	none
Cn1ncc2c(C(=O)NCc3ccncc3)cc(-c3ccc(F)cc3)nc21	KDM5B inhibitor 79.4µM
O=C(Cn1cccc1-c1nc(-c2ccccc2)no1)NCc1ccc(F)cc1F	none
CN(C)c1ccc(-c2nnnn2[C@H]2CO[C@H]3[C@@H]2OC[C@@H]3NS(=O)(=O)c2ccc3ccccc3c2)cc1	KDM5B inhibitor 22.4µM
COc1ccc(-c2nc3cc(C)ccc3cc2CN2CCCC(CO)C2)cc1OC (centres undefined)	none
O=C(/C=C/c1cccnc1)c1cc2ccc1CCc1ccc(cc1)CC2	none
NS(=O)(=O)c1ccc(C(=O)NC(Cc2ccncc2)C2CC(O)C2)cc1 (centres undefined)	none
COc1ccc(CC(=O)Nc2ccc(=O)n3c2[C@@H]2C[C@@H](CN(C(=O)c4ccc(OC)cc4)C2)C3)cc1	none
